# Laboratory results published in PubChem BioAssay.
# Calls of active or inactive are those of the source. Unless noted, the rule behind the calls is not given here.
# Columns and labels:
# [1] = anti-His antibody binders, primary screen, artefact control for SMM control protein annotation, biochemical, small-molecule microarray, 635 nm fluorescence (AID 1128); settings: anti-His Alexa647 antibody binding, higher = more signal;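 note: score merges feature fluorescence with signal-to-noise for each printed compound spot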
# [2] = tested on: Human papillomavirus type 1a E7 protein (residues 1-88); assay: HPV1a E7 small-molecule binders, primary screen, biochemical, small-molecule microarray, residues 1-88, 635 nm (AID 1129); settings: small-molecule microarray binding, fluorescence 635 nm; higher = more signal
# [3] = target: Focal adhesion kinase 1 (Homo sapiens) (UniProt Q05397); assay: small-molecule microarray binders of FAK, primary screen, biochemical, 635/667 nm fluorescence, BSA, DTT (AID 1130); settings: PTK2 binding, 635 nm fluorescence, higher = more signal;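 note: composite of spot emission at 667 nm and signal to noise over triplicate slides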
# [4] = tested on: Fibrinogen (Alexa647-labelled); assay: fibrinogen binders on compound microarrays, profiling panel, artefact control for SMM control-protein annotation, biochemical, small-molecule microarray, 635/667 nm fluorescence (AID 1131); settings: fibrinogen-A647 binding fluorescence, higher = more signal;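 note: z-score merges 667 nm fluorescence with per-spot signal-to-noise over triplicate slides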
# [5] = target: Follistatin (Homo sapiens) (UniProt P19883); assay: follistatin binders on small-molecule microarrays, primary screen, biochemical, small-molecule microarray, 635/667 nm fluorescence (AID 1132); settings: FST binding, 635 nm fluorescence, higher = more signal
# [6] = target: Fibroblast growth factor 2 (Homo sapiens) (UniProt P09038); assay: FGF2 binders on small-molecule microarrays, primary screen, biochemical, small-molecule microarray, 635/667 nm fluorescence (AID 1133); settings: small-molecule microarray binding, FGF2, fluorescence 635/667; higher = more signal
# [7] = mitochondrial membrane potential change in A549 cells, profiling panel, cell-based, JC-1 fluorescence, basal, 24 h, 100 nL (AID 1138); settings: higher = more signal;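 note: A549 lung adenocarcinoma cells under basal conditions with no added stimulus; test concentration not given here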
# [8] = tested on: Lefty1; assay: Lefty1 binders on small-molecule microarrays, primary screen, biochemical, small-molecule microarray, 635/667 nm fluorescence (AID 1139); settings: small-molecule microarray binding, fluorescence 635/667; higher = more signal
# [9] = tested on: wheat germ agglutinin (Triticum aestivum), Alexa647-labelled; assay: wheat germ agglutinin binders on compound microarrays, profiling panel, artefact control for SMM control-protein annotation, biochemical, small-molecule microarray, 635/667 nm fluorescence (AID 1140); settings: WGA-A647 binding, 635 nm fluorescence, higher = more signal;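 note: score merges 667 nm feature emission with signal to noise over triplicate slides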
# [10] = target: Luciferin 4-monooxygenase (Photinus pyralis) (UniProt P08659); assay: firefly luciferase enzyme inhibitors, primary screen, biochemical, luminescence, purified enzyme, 2006 set (AID 1141); settings: SteadyGlo luminescence, 30 min, higher = more signal, called active from +8 up or from −8 down;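 note: cell-free assay with purified firefly luciferase at 100 ng per well in PBS; test concentration not given here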
# [11] = tested on: Wnt5a (protein binding on small-molecule microarray); assay: Wnt5a binders on small-molecule microarray, primary screen, biophysical, 635/667 nm fluorescence (AID 1142); settings: 635 nm fluorescence, higher = more signal;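 note: fluorescence read at 667 nm with signal to noise per printed feature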
# [12] = cell viability in Huh7 cells, primary screen, cytotoxicity control for HCV replication inhibitor project, CellTiter-Glo luminescence, basal, 48 h (AID 1143); settings: Huh7 HCV replicon, higher = more signal, called active from +8 up or from −8 down;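 note: Huh7 hepatoma cells carrying a hepatitis C replication reporter with no stimulus; test concentration not given here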
# [13] = P. aeruginosa biofilm formation inhibitors, primary screen, PAO1 strain, BacTiter-Glo luminescence, LB-PBS (AID 1144); settings: 12 h, higher = more signal
# [14] = CREB reporter modulators without forskolin, primary screen, cell-based, PC12, CRE-LacZ reporter, unstimulated (AID 1145); settings: no forskolin, luminescence, 4.5 h, higher = more signal, called active from +8 up or from −8 down
# [15] = CREB reporter modulators under forskolin, primary screen, cell-based, PC12, CRE-LacZ reporter, forskolin-stimulated (AID 1146); settings: luminescence, 4.5 h, higher = more signal, called active from +8 up or from −8 down;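 note: PC12 cells with 6xCRE LacZ reporter stimulated by forskolin 10 µM; beta-galactosidase reporter signal reflecting CREB driven transcription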
# [16] = target: Streptavidin (Streptomyces avidinii) (UniProt P22629); assay: streptavidin binders on small-molecule microarray, primary screen, artefact control for SMM compound annotation, biophysical, 635/667 nm fluorescence (AID 1147); settings: streptavidin binding, higher = more signal;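 note: signal reflects streptavidin binding to arrayed compounds as a control protein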
# [17] = small-molecule binders of probe aInhba, primary screen, biochemical, small-molecule microarray, 635/667 nm fluorescence (AID 1148); settings: higher = more signal;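 note: score merges 667nm spot fluorescence with signal-to-noise for antibody binding to printed compounds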
# [18] = target: Torsin-1A (Homo sapiens) (UniProt O14656); assay: torsin A binders from cell lysate, primary screen, small-molecule microarray, wild-type, 635/667 nm (AID 1149); settings: COS7 hTOR1A-WT lysate, 635 nm fluorescence, higher = more signal
# [19] = target: Torsin-1A (Homo sapiens) (UniProt O14656); assay: small-molecule binders of mutant TOR1A in lysate, primary screen, cell lysate, small-molecule microarray, COS7 lysate, 635/667 nm fluorescence (AID 1150); settings: COS7 hTOR1A mutant lysate, 635 nm fluorescence, higher = more signal;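 note: score pools 667 nm emission and signal to noise measuring lysate protein binding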
# [20] = tested on: Sonic hedgehog protein (Shh); assay: small-molecule binders of Shh protein, primary screen, biochemical, small-molecule microarray, 635/667 nm fluorescence (AID 1151); settings: small-molecule microarray binding, 635 nm fluorescence; higher = more signal;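 note: Shh protein binding to compounds spotted on small-molecule microarray slides; score combines spot fluorescence intensity with signal-to-noise across triplicate slides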
# Chain of Follistatin (Homo sapiens) (P19883 whole entry, looked up): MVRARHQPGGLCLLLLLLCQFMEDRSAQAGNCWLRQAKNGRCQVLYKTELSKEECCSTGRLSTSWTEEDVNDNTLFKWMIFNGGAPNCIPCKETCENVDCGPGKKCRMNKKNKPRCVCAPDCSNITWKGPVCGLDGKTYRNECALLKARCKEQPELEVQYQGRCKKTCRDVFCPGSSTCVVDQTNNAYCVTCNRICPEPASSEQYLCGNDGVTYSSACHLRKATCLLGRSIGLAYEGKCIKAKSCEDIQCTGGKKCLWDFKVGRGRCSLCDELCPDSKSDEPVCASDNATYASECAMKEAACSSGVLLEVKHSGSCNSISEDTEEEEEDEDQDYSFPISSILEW
# Chain of Fibroblast growth factor 2 (Homo sapiens) (P09038 whole entry, looked up): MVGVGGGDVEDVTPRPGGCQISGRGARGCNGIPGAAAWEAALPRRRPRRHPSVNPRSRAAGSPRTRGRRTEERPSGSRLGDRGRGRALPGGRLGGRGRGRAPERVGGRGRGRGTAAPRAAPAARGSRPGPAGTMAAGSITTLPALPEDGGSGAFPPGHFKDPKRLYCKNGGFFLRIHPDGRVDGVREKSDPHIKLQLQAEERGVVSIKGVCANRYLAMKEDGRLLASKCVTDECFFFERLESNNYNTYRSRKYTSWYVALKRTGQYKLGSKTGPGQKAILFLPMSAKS
# Chain of Focal adhesion kinase 1 (Homo sapiens) (Q05397 whole entry, looked up): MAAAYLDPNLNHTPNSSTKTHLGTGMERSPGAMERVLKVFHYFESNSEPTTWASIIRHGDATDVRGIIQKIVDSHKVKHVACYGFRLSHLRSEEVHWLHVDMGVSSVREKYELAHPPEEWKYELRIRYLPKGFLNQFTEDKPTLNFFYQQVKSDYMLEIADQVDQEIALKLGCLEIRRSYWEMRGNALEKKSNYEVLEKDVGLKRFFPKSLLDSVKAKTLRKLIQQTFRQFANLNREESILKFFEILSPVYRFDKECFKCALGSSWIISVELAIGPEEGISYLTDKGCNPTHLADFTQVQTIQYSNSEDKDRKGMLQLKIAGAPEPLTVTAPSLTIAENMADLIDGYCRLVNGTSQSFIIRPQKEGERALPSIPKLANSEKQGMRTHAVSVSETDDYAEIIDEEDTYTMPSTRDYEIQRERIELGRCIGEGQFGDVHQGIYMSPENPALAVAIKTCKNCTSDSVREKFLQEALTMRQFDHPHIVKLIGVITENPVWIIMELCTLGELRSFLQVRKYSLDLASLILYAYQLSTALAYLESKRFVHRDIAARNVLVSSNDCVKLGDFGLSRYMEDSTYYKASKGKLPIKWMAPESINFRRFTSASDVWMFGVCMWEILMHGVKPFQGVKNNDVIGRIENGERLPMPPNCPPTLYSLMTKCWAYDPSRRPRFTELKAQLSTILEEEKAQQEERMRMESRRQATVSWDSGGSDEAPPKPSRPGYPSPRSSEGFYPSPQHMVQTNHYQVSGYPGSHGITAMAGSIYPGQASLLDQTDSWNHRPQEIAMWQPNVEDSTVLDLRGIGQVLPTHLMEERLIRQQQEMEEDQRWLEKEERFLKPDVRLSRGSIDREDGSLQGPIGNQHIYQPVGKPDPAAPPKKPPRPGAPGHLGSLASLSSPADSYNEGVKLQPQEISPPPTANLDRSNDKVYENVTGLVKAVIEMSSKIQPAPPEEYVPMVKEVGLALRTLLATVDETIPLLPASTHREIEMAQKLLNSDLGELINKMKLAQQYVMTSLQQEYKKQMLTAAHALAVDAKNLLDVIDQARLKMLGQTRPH
# Chain of Streptavidin (Streptomyces avidinii) (P22629 whole entry, looked up): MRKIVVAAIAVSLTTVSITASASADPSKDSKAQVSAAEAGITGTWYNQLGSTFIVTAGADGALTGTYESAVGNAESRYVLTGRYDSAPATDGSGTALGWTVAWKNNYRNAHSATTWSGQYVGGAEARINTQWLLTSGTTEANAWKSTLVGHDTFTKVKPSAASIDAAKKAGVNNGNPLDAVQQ
# Chain of Luciferin 4-monooxygenase (Photinus pyralis) (P08659 whole entry, looked up): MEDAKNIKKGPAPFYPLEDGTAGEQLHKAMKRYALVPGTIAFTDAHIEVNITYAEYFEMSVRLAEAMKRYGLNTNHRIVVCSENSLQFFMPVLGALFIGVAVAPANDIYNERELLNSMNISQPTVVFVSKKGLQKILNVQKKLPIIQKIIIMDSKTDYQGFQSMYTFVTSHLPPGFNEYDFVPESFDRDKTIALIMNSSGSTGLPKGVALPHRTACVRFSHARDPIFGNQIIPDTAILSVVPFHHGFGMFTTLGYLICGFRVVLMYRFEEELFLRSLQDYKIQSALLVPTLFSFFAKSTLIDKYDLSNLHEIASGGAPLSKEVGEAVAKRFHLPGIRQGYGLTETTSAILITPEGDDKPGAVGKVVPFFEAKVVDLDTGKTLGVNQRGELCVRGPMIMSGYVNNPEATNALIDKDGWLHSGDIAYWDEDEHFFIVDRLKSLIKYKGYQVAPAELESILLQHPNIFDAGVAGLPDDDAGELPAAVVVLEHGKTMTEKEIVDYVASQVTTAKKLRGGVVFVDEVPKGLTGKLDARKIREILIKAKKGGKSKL
# Chain of Torsin-1A (Homo sapiens) (O14656 whole entry, looked up): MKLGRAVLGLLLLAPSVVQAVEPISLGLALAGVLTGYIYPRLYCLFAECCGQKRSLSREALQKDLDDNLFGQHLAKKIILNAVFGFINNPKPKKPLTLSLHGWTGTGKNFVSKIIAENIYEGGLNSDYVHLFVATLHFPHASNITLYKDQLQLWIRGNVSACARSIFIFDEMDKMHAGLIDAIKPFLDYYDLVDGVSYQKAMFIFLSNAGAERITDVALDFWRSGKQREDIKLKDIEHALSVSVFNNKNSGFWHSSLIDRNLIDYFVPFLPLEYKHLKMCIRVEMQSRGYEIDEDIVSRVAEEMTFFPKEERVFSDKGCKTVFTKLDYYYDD
Structure (SMILES),composite z-score [1],composite z-score [2],composite z-score [3],composite z-score [4],composite z-score [5],composite z-score [6],z-score [7],composite z-score [8],composite z-score [9],z-score [10],composite z-score [11],z-score [12],z-score [13],z-score [14],z-score [15],composite z-score [16],composite z-score [17],composite z-score [18],composite z-score [19],composite z-score [20]
COc1ccc([Si](C)(C)[C@H]2[C@H](CC(=O)N3CCC[C@H]3CO)O[C@@]3(C(=O)N(c4ccccc4)c4ccccc43)[C@@H]2C)cc1,0.318,0.0005,0.223,-0.445,0.813,0.441,0.16,0.992,0.0807,0.72 (inactive),-0.154,-3.6 (inactive),0.355 (inactive),-0.636 (inactive),-0.38 (inactive),-0.124,-0.154,0.656,0.0932,1.23
C=CCN1C(=O)[C@@]2(O[C@@H](CCO)[C@H]([Si](C)(C)c3ccc(OC)cc3)[C@H]2C)c2cc(NC(C)=O)ccc21,1.48,1.21,0.0016,0.818,1.34,1.45,0.921,1.22,0.948,-0.301 (inactive),0.303,-4.72 (inactive),0.445 (inactive),7.68 (inactive),0.766 (inactive),-0.0236,0.0982,0.31,0.364,1.85
CC1(C)C(=O)C(c2ccccc2)=C2CN3C(=O)N(CCc4ccccc4)C(=O)C3(Cc3ccccc3)C=C21 (stereo not given),0.323,1.14,0.369,0.119,0.552,-0.492,0.19,-0.378,1.03,0.245 (inactive),0.114,-1.13 (inactive),-0.741 (inactive),0.576 (inactive),0.15 (inactive),0.982,0.134,0.736,-0.244,-1.07
COC(=O)[C@@]1(Cc2ccc(OC)cc2)[C@H]2c3cc(C(=O)N(C)C)n(Cc4ccc(OC)c(OC)c4)c3C[C@H]2CN1C(=O)c1ccccc1,1.26,1.25,0.96,0.844,0.745,-0.3,0.327,-0.257,0.951,1.72 (inactive),0.171,-2.97 (inactive),0.437 (inactive),0.583 (inactive),0.292 (inactive),1.67,0.55,0.258,1.17,-0.521
CCOC(=O)C[C@H]1[C@H](OC(=O)c2ccccc2-c2ccccc2)[C@@H](NC(=O)c2ccc(-c3ccccc3)cc2)c2cc(OCCCO)ccc2N1C(=O)c1ccccc1,0.426,0.78,0.177,0.58,0.77,0.466,1.39,0.935,0.17,-0.0993 (inactive),0.0187,-0.134 (inactive),0.945 (inactive),3.85 (inactive),-1.14 (inactive),0.236,0.0569,-0.29,0.272,0.684
C=C(CCCC)/C(=C/C[C@@H](OC(=O)c1ccncc1)c1ccc(CO)o1)c1cc(C(=O)OC)ccc1OC,1.94,1.23,0.129,0.889,1.16,0.622,-0.108,1.57,1.18,-3.31 (inactive),0.079,-0.605 (inactive),0.363 (inactive),6.18 (inactive),4.24 (inactive),0.707,0.027,0.394,1.23,1.97
O=C1C2C=CC(C(O)c3ccccn3)N(Nc3ccccc3F)C2C(=O)N1c1ccccc1 (stereo not given),-0.0724,0.525,1.27,0.696,0.101,-0.0308,1.03,-0.377,0.253,-0.323 (inactive),-0.0672,0.894 (inactive),-0.62 (inactive),-0.708 (inactive),0.901 (inactive),0.429,-0.0986,0.456,0.432,-0.461
C=C(/C(=C/C[C@@H](OC(C)=O)c1ccc(CO)o1)c1cnc2ccccc2c1)C(C)C,0.452,1.23,0.88,0.594,1.4,1.9,-0.527,1.37,0.463,-3.13 (inactive),1.3,-0.136 (inactive),-0.171 (inactive),0.159 (inactive),-0.731 (inactive),0.17,-0.0448,2.14,0.619,2.04
COc1ccc(C#Cc2ccc3c(c2)[C@]2(C(=O)N3)[C@H](C(=O)N3CCc4cc(OC)c(OC)cc4C3)[C@H]3C(=O)O[C@H](c4ccccc4)[C@H](c4ccccc4)N3[C@@H]2c2ccc(OCCO)cc2)cc1,0.441,1.2,1.1,0.821,1.21,1.24,-1.09,0.941,1.17,-0.297 (inactive),0.665,-0.763 (inactive),-0.745 (inactive),-0.258 (inactive),-0.166 (inactive),1,0.136,0.947,0.488,1.88
O=C1NC(=O)C2C1C=CC(C(O)c1cccs1)N2Nc1ccccn1 (stereo not given),1.23,0.532,-0.374,0.725,0.131,0.0343,0.543,0.0773,-0.0456,-1.68 (inactive),0.0343,0.847 (inactive),-1.39 (inactive),-0.712 (inactive),-1.04 (inactive),-0.0099,-0.214,0.484,0.244,-0.0541
